Measurements taken from PubChem BioAssay (EPA / NIEHS).
Activity calls are given as the source filed them. The calls were made as follows: active = hit-call score of the fitted dose curve at least 0.9, where 1 is the maximum; inactive = score below 0.9.

Experiments:
[1] = ATG_CRE_CIS: Attagene CIS-FACTORIAL HepG2 Assay for human cAMP Responsive Element (CRE) binding protein 3 (AID 2282926); settings: HepG2 CRE cis-reporter, Attagene multiplexed mRNA; actives raise or lower the signal
How it was run: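 We dosed HepG2 cells bearing multiple cis-promoter reporter units for 24 h and measured reporter mRNA by RT-PCR with capillary electrophoresis detection. Bidirectional concentration-response fitting used DMSO as negative control.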

[2] = target: CCAAT/enhancer-binding protein beta (Homo sapiens) (UniProt P17676); experiment: ATG_C_EBP_CIS: Attagene CIS-FACTORIAL HepG2 Assay for human CCAAT/Enhancer Binding Protein (C/EBP) beta (AID 2282927); settings: HepG2 Attagene cis-factorial transcription factor reporter; actives raise or lower the signal
Sequence of CCAAT/enhancer-binding protein beta (Homo sapiens) (P17676 whole entry, looked up, the tested form may be a part): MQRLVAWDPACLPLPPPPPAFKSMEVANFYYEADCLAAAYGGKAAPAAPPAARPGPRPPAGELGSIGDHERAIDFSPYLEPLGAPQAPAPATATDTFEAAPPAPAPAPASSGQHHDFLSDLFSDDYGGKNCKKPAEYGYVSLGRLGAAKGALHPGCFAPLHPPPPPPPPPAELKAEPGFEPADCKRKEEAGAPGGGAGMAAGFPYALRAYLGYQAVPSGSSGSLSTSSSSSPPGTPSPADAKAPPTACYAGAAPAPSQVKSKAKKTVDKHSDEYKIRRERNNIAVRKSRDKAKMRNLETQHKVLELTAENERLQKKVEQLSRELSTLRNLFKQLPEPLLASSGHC
How it was run: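 Chemical-treated HepG2 cells (24 h) bearing cis-regulated reporter constructs were processed for total RNA, then reverse transcription, PCR amplification, fluorescent primer extension and fragment analysis; gain- and loss-of-signal were fitted against DMSO.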

[3] = ATG_CMV_CIS: Attagene CIS-FACTORIAL HepG2 Assay for human CMV (Internal Marker) (AID 2282928); settings: HepG2 CMV promoter reporter, transcription factor profiling; actives raise or lower the signal;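 also: endpoint acts as a background internal control marker rather than a target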
How it was run: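 HepG2 cells transiently transfected with multiple cis-regulated reporter units; 24 h compound exposure. Reporter mRNA quantified by RT-PCR, 6-FAM primer-extension labeling, HpaI digestion and capillary electrophoresis; bidirectional fitting against DMSO baseline.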

[4] = ATG_DR4_LXR_CIS: Attagene CIS-FACTORIAL HepG2 Assay for human Liver X Receptor (LXR), DR4 submotif (AID 2282929); settings: HepG2 Attagene DR4 cis-reporter, mRNA transcription; actives raise or lower the signal
How it was run: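 Readout: reporter transcript fluorescence after RT-PCR and capillary electrophoresis, fitted bidirectionally against DMSO controls. Human HepG2 liver cells carried transiently transfected multiplexed reporter constructs; endogenous transcription factor activity measured 24 h post-dosing.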

[5] = target: Aryl hydrocarbon receptor (Homo sapiens) (UniProt P35869); experiment: ATG_Ahr_CIS: Attagene CIS-FACTORIAL HepG2 Assay for human Aryl Hydrocarbon Receptor (Ahr) (AID 2282930); settings: HepG2 AhR cis-factorial reporter transcription; actives raise or lower the signal
Sequence of Aryl hydrocarbon receptor (Homo sapiens) (P35869 whole entry, looked up): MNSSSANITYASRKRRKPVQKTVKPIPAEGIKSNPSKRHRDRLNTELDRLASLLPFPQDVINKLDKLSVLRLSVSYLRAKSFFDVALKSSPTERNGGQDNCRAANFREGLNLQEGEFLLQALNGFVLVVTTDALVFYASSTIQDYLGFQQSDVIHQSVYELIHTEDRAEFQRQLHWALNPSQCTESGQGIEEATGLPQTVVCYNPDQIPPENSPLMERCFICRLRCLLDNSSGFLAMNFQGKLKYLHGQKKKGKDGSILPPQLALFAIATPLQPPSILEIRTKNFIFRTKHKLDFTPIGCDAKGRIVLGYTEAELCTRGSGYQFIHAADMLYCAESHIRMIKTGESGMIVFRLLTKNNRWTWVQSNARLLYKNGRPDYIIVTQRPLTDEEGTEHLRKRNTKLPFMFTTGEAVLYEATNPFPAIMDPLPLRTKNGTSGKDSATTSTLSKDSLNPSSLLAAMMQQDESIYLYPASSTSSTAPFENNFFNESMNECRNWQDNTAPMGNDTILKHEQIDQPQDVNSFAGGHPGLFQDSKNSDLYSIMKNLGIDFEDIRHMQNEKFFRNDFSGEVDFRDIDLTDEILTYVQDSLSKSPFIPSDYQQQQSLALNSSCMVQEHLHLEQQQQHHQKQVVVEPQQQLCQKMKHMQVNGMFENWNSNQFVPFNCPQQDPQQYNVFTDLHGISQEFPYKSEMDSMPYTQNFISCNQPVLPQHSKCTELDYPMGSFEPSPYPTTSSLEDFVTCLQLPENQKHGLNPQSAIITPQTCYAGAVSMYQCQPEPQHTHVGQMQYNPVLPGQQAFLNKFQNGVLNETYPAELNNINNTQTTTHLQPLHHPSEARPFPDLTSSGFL
How it was run: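 Following 24 h of chemical dosing, transfected HepG2 liver cells with cis-driven reporter units were lysed for RNA; reporter mRNA was quantified via RT-PCR and capillary electrophoresis, and responses fitted bidirectionally from DMSO.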

[6] = ATG_AP_2_CIS: Attagene CIS-FACTORIAL HepG2 Assay for human Activator Protein 2 (AP-2) (AID 2282932); settings: HepG2 AP-2 cis-reporter, Attagene transcription factor profiling; actives raise or lower the signal
How it was run: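 HepG2 cells were transiently transfected with multiple cis-promoter reporter transcription units and dosed for 24 h. Reporter mRNA was measured by RT-PCR with capillary electrophoresis fluorescence; bidirectional fits relative to DMSO baseline.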

[7] = ATG_BRE_CIS: Attagene CIS-FACTORIAL HepG2 Assay for human Bone Morphogenetic Protein (BMP) Response Element (BRE) (AID 2282933); settings: HepG2 BMP response element reporter, Attagene transcription factor profiling; actives raise or lower the signal
How it was run: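 Fluorescence-labelled reporter cDNA fragments, separated by capillary electrophoresis, gave the signal for this component of a 52-readout multiplex. HepG2 cells were transfected, exposed to chemicals for 24 h, and compared with DMSO using bidirectional fitting.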

[8] = ATG_AP_1_CIS: Attagene CIS-FACTORIAL HepG2 Assay for human Activator Protein 1 (AP-1) (AID 2282931); settings: HepG2 Attagene cis-factorial AP-1 reporter mRNA; actives raise or lower the signal
How it was run: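 Reporter transcripts were measured 24 h after dosing by RT-PCR and capillary electrophoresis of fluorescent fragments. Cells: HepG2 carrying transfected cis-regulated reporter constructs reading endogenous factor activity. Gain or loss fitted against DMSO.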

[9] = target: Retinoic acid receptor alpha (Homo sapiens) (UniProt P10276); experiment: ATG_DR5_RAR_CIS: Attagene CIS-FACTORIAL HepG2 Assay for human Retinoic Acid Receptor Alpha (RARE), DR5 submotif (AID 2282934); settings: HepG2 Attagene cis-factorial RARE DR5 reporter, mRNA; actives raise or lower the signal
Sequence of Retinoic acid receptor alpha (Homo sapiens) (P10276 whole entry, looked up): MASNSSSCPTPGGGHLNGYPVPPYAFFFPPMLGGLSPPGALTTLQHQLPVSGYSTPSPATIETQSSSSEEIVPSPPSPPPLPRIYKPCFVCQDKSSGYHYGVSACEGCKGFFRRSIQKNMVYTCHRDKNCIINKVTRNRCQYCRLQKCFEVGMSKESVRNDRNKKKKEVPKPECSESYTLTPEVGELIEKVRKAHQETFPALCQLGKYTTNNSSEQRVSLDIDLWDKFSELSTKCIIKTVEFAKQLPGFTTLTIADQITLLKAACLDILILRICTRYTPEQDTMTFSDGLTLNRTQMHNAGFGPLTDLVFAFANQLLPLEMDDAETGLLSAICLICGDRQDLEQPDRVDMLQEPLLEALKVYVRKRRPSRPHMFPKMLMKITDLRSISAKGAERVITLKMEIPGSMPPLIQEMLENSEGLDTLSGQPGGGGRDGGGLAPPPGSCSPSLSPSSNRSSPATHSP
How it was run: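 Transfected HepG2 reporter cells are exposed to chemicals for 24 h. Then RNA is extracted and the DR5 element reporter transcript is measured by RT-PCR and capillary electrophoresis, with bidirectional curve fitting relative to DMSO.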

SMILES | outcome [1] | outcome [2] | outcome [3] | outcome [4] | outcome [5] | outcome [6] | outcome [7] | outcome [8] | outcome [9] | AC50 [4]
CC/C=C\CCCCO | inactive | inactive | inactive | inactive | inactive | inactive | inactive | – | – | –
CC(O)CN (stereo not given) | inactive | inactive | inactive | inactive | – | inactive | inactive | inactive | inactive | –
CC(C)COC(=O)c1ccccc1O | inactive | inactive | inactive | inactive | – | inactive | inactive | inactive | – | –
CCCCOCCOC(=O)c1ccccc1C(=O)OCCOCCCC | inactive | inactive | inactive | – | – | inactive | inactive | inactive | inactive | 55.8 µM (active)
